# Measured values from article PMC7862700, “An all-to-all approach to the identification of sequence-specific readers for epigenetic DNA modifications on cytosine”.
# Experiments:
# Assay in all cases: DAPPL (digital affinity profiling via proximity ligation, sequencing); 10 mM Tris-HCl pH 7.5, 50 mM NaCl, 1 mM DTT, 4% glycerol, room temperature, 30 min; GST-TFs on glutathione beads, 16-mer random dsDNA library, 0.1% formaldehyde crosslink after washing; high values mean tight binding
# FLI1 = target: T1, FLI1 (Homo sapiens, UniProt Q01543 1-452); conditions: protein: recombinant; tags: N-terminal GST; dsDNA, one strand shown
# T1 sequence: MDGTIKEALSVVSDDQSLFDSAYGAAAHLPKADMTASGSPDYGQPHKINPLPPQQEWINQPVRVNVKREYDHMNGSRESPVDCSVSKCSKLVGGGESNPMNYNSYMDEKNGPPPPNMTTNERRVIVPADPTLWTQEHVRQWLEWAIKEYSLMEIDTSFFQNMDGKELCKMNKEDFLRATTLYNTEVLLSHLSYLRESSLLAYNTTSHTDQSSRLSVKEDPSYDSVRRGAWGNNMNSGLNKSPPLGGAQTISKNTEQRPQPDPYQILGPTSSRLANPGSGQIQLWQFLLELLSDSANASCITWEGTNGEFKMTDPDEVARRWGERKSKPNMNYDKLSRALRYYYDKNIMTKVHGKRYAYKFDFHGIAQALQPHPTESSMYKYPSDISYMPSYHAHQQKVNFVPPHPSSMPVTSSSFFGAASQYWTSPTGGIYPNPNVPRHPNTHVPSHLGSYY
# How it was run: (§1)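 A tag-only sample was pooled with DNA-barcoded human transcription factors that had been expressed in yeast as GST fusions and captured on glutathione beads. The pools were incubated for 30 min at room temperature with 200 nmole of a random double-stranded 16-mer DNA library in Tris/NaCl/DTT/glycerol buffer, then washed, crosslinked with 0.1% formaldehyde, proximity-ligated (BsaI/T4 ligase, 1 h, 37 °C), PCR-amplified and sequenced on an Illumina NextSeq500. Binding signal is each hexamer's read frequency for a factor divided by its frequency for the tag-only sample.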
# ELK1 = target: T2, ELK1 (Homo sapiens, UniProt P19419 1-428); conditions: protein: recombinant; tags: N-terminal GST; dsDNA, one strand shown
# T2 sequence: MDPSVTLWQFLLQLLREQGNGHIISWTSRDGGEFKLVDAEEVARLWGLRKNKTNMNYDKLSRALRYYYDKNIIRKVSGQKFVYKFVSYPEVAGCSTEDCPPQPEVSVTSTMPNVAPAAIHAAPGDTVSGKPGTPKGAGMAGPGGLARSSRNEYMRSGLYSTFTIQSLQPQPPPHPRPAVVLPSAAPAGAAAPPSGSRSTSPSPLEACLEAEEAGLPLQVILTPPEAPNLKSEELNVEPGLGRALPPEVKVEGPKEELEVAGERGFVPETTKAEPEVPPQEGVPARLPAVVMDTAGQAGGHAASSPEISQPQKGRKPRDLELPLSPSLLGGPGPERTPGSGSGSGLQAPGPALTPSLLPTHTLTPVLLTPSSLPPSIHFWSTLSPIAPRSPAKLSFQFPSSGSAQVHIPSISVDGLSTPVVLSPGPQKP
# How it was run: as §1
# GABPA = target: T3, GABPA (Homo sapiens, UniProt Q06546 1-454); conditions: protein: recombinant; tags: N-terminal GST; dsDNA, one strand shown
# T3 sequence: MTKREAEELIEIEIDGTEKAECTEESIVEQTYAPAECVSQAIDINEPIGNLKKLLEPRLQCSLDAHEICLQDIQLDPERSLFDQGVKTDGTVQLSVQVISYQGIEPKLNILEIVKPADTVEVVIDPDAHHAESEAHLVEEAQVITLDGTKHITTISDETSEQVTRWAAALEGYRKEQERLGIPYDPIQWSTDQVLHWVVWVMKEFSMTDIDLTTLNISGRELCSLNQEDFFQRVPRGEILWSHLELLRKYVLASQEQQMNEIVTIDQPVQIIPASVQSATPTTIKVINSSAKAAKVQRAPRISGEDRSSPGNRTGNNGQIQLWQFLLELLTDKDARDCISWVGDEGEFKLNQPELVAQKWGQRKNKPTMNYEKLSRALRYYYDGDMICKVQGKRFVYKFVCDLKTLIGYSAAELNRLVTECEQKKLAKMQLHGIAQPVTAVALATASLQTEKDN
# How it was run: as §1
# ERG = target: T4, ERG (Homo sapiens, UniProt P11308 1-479); conditions: protein: recombinant; tags: N-terminal GST; dsDNA, one strand shown
# T4 sequence: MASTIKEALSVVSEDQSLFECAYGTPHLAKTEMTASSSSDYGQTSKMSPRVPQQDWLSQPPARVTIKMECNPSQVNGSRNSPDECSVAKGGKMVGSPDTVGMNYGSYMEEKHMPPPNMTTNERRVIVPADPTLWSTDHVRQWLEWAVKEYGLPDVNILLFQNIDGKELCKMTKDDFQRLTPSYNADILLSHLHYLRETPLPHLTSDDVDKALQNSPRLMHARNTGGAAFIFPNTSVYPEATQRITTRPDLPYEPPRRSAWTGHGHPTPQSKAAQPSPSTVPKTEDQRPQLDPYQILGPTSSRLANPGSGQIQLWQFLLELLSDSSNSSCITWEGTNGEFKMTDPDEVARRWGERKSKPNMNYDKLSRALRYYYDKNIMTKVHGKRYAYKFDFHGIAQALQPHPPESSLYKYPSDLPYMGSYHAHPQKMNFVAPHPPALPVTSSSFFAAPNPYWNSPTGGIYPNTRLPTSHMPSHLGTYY
# How it was run: as §1
# ELF1 = ELF1 (Homo sapiens, UniProt P32519 1-619); conditions: protein: recombinant; tags: N-terminal GST; dsDNA, one strand shown
# How it was run: as §1
# EHF = target: T5, EHF (Homo sapiens, UniProt Q9NZC4 1-300); conditions: protein: recombinant; tags: N-terminal GST; dsDNA, one strand shown
# T5 sequence: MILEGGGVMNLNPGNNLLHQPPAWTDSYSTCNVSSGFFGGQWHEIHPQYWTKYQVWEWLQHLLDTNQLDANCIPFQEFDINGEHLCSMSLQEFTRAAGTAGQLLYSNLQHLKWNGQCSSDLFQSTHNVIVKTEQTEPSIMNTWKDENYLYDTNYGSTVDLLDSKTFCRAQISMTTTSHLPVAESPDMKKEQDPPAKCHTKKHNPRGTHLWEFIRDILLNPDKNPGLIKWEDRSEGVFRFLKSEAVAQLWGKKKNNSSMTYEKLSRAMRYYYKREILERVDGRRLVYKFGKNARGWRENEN
# How it was run: as §1
# SPI1 = SPI1 (Homo sapiens, UniProt P17947 1-270); conditions: protein: recombinant; tags: N-terminal GST; dsDNA, one strand shown
# How it was run: as §1
# SPIB = SPIB (Homo sapiens, UniProt Q01892 1-262); conditions: protein: recombinant; tags: N-terminal GST; dsDNA, one strand shown
# How it was run: as §1
# ELK3 = target: T6, ELK3 (Homo sapiens, UniProt P41970 1-407); conditions: protein: recombinant; tags: N-terminal GST; dsDNA, one strand shown
# T6 sequence: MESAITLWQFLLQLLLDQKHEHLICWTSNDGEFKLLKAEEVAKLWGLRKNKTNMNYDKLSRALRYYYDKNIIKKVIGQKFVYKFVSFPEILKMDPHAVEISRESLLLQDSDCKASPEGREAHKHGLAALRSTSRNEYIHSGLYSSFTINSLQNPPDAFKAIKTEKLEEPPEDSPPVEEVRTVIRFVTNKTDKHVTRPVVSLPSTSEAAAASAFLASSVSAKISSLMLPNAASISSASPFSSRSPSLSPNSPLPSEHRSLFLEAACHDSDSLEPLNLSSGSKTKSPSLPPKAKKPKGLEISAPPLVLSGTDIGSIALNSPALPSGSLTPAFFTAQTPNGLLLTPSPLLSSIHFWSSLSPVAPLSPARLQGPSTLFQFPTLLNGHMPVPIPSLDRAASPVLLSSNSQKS
# How it was run: as §1
# FEV = target: T7, FEV (Homo sapiens, UniProt Q99581 1-238); conditions: protein: recombinant; tags: N-terminal GST; dsDNA, one strand shown
# T7 sequence: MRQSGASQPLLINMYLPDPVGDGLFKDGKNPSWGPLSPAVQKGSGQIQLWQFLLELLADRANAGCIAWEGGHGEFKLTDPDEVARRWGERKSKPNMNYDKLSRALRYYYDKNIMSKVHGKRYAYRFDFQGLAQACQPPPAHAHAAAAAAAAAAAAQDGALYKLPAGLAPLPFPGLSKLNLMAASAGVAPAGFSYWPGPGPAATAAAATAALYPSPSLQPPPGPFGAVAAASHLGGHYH
# How it was run: as §1
# ETV5 = ETV5 (Homo sapiens, UniProt P41161 1-510); conditions: protein: recombinant; tags: N-terminal GST; dsDNA, one strand shown
# How it was run: as §1
# HSF1 = HSF1 (Homo sapiens, UniProt Q00613 1-529); conditions: protein: recombinant; tags: N-terminal GST; chain copies: 3; dsDNA, one strand shown
# How it was run: as §1
# SPIC = target: T8, SPIC (Homo sapiens, UniProt Q8N5J4 1-248); conditions: protein: recombinant; tags: N-terminal GST; dsDNA, one strand shown
# T8 sequence: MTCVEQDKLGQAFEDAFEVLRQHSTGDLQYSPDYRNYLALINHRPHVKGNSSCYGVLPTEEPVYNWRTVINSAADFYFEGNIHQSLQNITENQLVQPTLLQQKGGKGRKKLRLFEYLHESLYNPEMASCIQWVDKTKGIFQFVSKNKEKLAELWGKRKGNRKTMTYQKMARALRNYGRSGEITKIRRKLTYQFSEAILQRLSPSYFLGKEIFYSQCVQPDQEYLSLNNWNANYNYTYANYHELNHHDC
# How it was run: as §1
# ELF4 = ELF4 (Homo sapiens, UniProt Q99607 1-663); conditions: protein: recombinant; tags: N-terminal GST; dsDNA, one strand shown
# How it was run: as §1
# ELK4 = target: T9, ELK4 (Homo sapiens, UniProt P28324-2 1-405); conditions: protein: recombinant; tags: N-terminal GST; dsDNA, one strand shown
# T9 sequence: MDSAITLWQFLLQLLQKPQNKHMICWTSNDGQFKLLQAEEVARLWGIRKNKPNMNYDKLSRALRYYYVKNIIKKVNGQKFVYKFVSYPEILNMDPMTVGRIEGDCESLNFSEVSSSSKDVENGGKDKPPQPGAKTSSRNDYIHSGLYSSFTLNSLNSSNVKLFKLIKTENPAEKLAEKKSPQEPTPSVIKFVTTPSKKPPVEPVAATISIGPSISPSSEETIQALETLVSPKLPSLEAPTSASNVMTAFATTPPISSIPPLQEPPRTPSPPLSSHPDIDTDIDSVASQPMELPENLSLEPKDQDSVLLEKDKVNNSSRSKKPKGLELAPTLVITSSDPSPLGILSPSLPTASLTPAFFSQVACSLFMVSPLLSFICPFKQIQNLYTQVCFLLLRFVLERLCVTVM
# How it was run: as §1
# ETV2 = target: T10, ETV2 (Homo sapiens, UniProt O00321 1-342); conditions: protein: recombinant; tags: N-terminal GST; dsDNA, one strand shown
# T10 sequence: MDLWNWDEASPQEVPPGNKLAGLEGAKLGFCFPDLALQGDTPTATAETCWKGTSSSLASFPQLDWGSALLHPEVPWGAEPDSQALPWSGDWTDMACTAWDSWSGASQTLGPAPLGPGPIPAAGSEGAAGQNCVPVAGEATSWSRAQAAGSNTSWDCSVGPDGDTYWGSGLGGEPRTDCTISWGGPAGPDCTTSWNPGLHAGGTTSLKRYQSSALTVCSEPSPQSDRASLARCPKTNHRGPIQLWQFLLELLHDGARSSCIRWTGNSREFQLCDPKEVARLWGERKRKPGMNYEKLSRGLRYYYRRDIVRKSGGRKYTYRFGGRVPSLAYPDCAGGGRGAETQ
# How it was run: as §1
# ELF3 = target: T11, ELF3 (Homo sapiens, UniProt P78545 1-371); conditions: protein: recombinant; tags: N-terminal GST; dsDNA, one strand shown
# T11 sequence: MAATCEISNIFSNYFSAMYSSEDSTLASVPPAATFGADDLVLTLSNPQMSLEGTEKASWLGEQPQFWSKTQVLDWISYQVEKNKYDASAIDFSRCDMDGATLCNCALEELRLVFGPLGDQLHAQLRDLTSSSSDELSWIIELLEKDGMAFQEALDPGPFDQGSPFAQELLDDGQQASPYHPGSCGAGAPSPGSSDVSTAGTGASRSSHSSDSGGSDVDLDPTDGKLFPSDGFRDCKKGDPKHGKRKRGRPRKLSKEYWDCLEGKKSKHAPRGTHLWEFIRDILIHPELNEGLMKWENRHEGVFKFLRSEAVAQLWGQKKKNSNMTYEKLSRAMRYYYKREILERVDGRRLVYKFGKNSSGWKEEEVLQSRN
# How it was run: as §1
# CRX = CRX (Homo sapiens, UniProt O43186 1-299); conditions: protein: recombinant; tags: N-terminal GST; dsDNA, one strand shown
# How it was run: as §1
# ETV1 = ETV1 (Homo sapiens, UniProt P50549 1-477); conditions: protein: recombinant; tags: N-terminal GST; dsDNA, one strand shown
# How it was run: as §1
# Chain of ELF1 (P32519 whole entry): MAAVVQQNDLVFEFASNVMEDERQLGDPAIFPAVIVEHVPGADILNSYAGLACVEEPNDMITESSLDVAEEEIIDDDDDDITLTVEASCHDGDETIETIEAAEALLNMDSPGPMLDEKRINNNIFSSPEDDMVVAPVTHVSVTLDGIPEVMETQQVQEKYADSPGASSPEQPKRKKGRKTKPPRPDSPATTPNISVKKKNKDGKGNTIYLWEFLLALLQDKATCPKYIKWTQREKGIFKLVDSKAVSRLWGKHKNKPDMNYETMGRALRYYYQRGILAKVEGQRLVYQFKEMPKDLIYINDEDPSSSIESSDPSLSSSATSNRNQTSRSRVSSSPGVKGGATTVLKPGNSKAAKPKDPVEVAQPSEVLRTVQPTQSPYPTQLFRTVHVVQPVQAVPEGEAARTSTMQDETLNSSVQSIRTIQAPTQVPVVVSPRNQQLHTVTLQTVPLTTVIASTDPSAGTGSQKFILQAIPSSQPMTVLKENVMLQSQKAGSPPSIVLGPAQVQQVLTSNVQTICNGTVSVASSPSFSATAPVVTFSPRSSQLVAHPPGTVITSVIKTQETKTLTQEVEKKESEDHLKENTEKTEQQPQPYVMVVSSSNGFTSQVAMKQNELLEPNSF
# Chain of CRX (O43186 whole entry): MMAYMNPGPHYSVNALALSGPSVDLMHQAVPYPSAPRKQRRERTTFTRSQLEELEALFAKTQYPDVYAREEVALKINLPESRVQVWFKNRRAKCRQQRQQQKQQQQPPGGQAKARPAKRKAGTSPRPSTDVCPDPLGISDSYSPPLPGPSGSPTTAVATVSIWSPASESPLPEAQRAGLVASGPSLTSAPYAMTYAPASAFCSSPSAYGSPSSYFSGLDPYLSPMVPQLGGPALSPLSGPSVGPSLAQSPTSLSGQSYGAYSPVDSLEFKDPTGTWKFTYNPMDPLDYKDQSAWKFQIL
# Chain of HSF1 (Q00613 whole entry): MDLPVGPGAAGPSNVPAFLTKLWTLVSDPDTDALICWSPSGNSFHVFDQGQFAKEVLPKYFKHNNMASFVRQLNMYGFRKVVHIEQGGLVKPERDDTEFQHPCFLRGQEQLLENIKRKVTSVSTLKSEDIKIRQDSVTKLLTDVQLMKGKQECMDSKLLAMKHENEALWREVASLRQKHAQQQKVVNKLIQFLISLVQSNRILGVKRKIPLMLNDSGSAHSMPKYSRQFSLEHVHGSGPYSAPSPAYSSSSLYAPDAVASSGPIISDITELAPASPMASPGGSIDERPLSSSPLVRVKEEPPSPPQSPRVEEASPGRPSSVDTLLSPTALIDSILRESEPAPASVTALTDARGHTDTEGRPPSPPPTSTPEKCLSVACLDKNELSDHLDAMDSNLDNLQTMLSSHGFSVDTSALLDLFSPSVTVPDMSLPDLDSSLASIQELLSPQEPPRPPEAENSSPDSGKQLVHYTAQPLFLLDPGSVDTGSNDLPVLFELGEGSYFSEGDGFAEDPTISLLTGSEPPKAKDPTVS
# Chain of ETV5 (P41161 whole entry): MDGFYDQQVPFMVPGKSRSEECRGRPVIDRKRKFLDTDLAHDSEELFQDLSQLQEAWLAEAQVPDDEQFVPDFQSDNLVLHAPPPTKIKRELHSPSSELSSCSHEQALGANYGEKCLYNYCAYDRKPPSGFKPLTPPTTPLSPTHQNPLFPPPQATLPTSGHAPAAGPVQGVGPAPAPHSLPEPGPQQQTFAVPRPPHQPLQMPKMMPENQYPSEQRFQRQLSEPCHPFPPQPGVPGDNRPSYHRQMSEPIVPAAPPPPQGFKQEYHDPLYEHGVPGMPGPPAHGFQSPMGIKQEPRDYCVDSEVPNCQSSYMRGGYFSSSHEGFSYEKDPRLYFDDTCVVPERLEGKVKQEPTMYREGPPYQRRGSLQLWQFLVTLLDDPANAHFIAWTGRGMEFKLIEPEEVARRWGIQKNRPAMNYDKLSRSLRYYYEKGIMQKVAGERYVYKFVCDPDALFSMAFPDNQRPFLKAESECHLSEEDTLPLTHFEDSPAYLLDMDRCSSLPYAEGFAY
# Chain of ETV1 (P50549 whole entry): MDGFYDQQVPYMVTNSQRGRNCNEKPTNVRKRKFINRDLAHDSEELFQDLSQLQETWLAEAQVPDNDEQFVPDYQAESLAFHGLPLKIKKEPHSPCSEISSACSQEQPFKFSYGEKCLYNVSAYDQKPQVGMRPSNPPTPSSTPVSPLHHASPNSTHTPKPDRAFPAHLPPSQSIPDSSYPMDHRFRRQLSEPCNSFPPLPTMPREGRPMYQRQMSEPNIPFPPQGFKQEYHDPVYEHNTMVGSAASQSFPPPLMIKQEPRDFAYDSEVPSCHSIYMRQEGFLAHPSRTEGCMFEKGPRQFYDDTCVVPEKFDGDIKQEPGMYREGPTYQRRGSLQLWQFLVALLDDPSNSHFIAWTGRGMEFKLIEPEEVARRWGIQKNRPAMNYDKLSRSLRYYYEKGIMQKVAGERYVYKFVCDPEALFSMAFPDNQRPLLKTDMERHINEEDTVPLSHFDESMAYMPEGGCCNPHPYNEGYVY
# Chain of SPIB (Q01892 whole entry): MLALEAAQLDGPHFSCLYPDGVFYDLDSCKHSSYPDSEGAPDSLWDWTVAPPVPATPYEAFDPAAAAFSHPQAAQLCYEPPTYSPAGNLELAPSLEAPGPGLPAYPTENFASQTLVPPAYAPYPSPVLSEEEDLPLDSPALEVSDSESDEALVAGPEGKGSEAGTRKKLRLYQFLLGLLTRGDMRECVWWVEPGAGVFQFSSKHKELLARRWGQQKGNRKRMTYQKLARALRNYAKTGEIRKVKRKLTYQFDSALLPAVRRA
# Chain of ELF4 (Q99607 whole entry): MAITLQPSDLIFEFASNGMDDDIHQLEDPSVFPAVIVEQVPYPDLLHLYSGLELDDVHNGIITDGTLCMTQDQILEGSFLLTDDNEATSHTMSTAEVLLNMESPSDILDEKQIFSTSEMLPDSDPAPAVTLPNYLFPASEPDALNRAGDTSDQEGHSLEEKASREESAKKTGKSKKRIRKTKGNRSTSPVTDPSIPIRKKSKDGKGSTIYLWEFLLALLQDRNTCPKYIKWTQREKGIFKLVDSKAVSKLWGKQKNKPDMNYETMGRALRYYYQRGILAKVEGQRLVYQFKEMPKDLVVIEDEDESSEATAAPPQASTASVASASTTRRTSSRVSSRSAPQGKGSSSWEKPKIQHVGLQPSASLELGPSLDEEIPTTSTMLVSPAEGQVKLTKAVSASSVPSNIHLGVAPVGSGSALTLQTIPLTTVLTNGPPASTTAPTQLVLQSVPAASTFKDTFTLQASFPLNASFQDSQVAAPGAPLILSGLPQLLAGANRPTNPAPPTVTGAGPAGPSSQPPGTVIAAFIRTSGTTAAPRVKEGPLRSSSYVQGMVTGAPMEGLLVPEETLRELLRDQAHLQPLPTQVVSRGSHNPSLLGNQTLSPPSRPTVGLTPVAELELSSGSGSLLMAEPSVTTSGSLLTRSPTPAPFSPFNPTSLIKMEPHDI
sequence,measurement,setting,value
TTGTGC,binding signal,FLI1,"1.28 fold enrichment (6-mer frequency, TF over GST control)"
same,binding signal,ELK1,"1.25 fold enrichment (6-mer frequency, TF over GST control)"
same,binding signal,GABPA,"1.27 fold enrichment (6-mer frequency, TF over GST control)"
same,binding signal,ERG,"1.23 fold enrichment (6-mer frequency, TF over GST control)"
same,binding signal,ELF1,"1.14 fold enrichment (6-mer frequency, TF over GST control)"
same,binding signal,EHF,"1.21 fold enrichment (6-mer frequency, TF over GST control)"
same,binding signal,SPI1,"1.18 fold enrichment (6-mer frequency, TF over GST control)"
same,binding signal,SPIB,"1.1 fold enrichment (6-mer frequency, TF over GST control)"
same,binding signal,ELK3,"1.21 fold enrichment (6-mer frequency, TF over GST control)"
same,binding signal,FEV,"1.18 fold enrichment (6-mer frequency, TF over GST control)"
same,binding signal,ETV5,"1.17 fold enrichment (6-mer frequency, TF over GST control)"
same,binding signal,HSF1,"1.07 fold enrichment (6-mer frequency, TF over GST control)"
same,binding signal,SPIC,"1.37 fold enrichment (6-mer frequency, TF over GST control)"
same,binding signal,ELF4,"1.13 fold enrichment (6-mer frequency, TF over GST control)"
same,binding signal,ELK4,"1.23 fold enrichment (6-mer frequency, TF over GST control)"
same,binding signal,ETV2,"1.23 fold enrichment (6-mer frequency, TF over GST control)"
same,binding signal,ELF3,"1.24 fold enrichment (6-mer frequency, TF over GST control)"
same,binding signal,CRX,"1.09 fold enrichment (6-mer frequency, TF over GST control)"
same,binding signal,ETV1,"1.09 fold enrichment (6-mer frequency, TF over GST control)"
